Measurements from PubChem BioAssay (NCI).
About 83,000 compounds went through this panel and 20% of them were active in at least one assay; those are over-represented in the sample as a whole.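 How to read the values: 0–100, growth inhibition (40 = 60% inhibited); 0, no net growth; -100 to 0, cell death (-40 = 40% of starting cells died; -100 = all dead).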 Active and inactive are the calls of the source.

system: MOLT-4 leukemia; assay: NCI-60 one-dose screen, 48 h (100 = growth as untreated, 0 = no growth, -100 = all killed); settings: 10 µM unless noted
Protocol: Growth inhibition of the MOLT-4 human tumor cell line is measured as a screen for anti-cancer activity. Cells are grown in 96 well plates and exposed to the test compound for 48 hours. Compounds are tested at a single concentration, which is 10^-5 M for most compounds. The reported endpoint is percent growth (GI% or GIPRCNT), where numbers from 0 - 100% represent growth inhibition, and numbers from -100% - 0 represent cell death. For example, a value of 40 represents 60% growth inhibition. A value of 0 means no net growth occurred over the course of the experiment. A value of -40 indicates 40% of cells at the beginning of the experiment died by the end of the experiment. A value of -100 means all cells are dead at the end of the experiment.
NCI-60 Human Tumor Cell Lines Screen was performed using the standard one-dose NCI protocol, which is described in more detail at https://dtp.cancer.gov/discovery_development/nci-60/default.htm.
Compounds with GIPRCNT values below 10 were considered active. Activity score was based on GIPRCNT using the following formula: […]
Score is 0 for GIPRCNT values of 100 or above, 50 for GIPRCNT values of 0, and 100 for GIPRCNT values of -100.

Compound	growth
CCOC(=O)c1c(NC(=O)c2ccc(C(C)C)cc2)sc2c(CN(C)C)c(O)ccc12	-21% (active)
CN(C)CC(=O)Nc1ccc2ncnc(Nc3ccc(Oc4cccc(C(F)(F)F)c4)c(Cl)c3)c2c1	50.8% (inactive)
CC(C)(C)n1cc(-c2ccnc(NCCNS(=O)(=O)c3cccc4ccccc34)c2)c(-c2cccc(F)c2)n1	-15.5% (active)
COC(=O)c1cc(-c2ccc(OC)cc2)[nH]c1N/N=C/c1c(Cl)cccc1Cl	12.4% (inactive)
N#C/C(=C\c1ccc(-c2ccc(Cl)cc2)o1)C(=O)Nc1ncc(Cc2ccc(Cl)cc2)s1	78.3% (inactive)
O=C(O)c1ccc(-n2cc(/C=N/Nc3ccc(F)cc3)c(-c3cc4ccccc4oc3=O)n2)cc1	48.1% (inactive)
COC(=O)[C@]1(C)CCC[C@]2(C)[C@H]3C[C@H]4C(C(C)C)=C[C@]3(CC[C@H]21)[C@H]1[C@@H]4[C@@H](OCCC#N)CC[C@@H]1OCCC#N	4.3% (active)
O=C(CCCCC1CCSS1)Nc1ncnc2n[nH]c(-c3ccc(Oc4ccccc4)cc3)c12 (stereo not given)	-31.3% (active)
CC(C)(C)[Si](C)(C)O[C@H]1C(=O)C=CN2CC=C[C@@H]12	118% [100 µM] (inactive)
CCN(CC)CCOc1ccc(C(=C(C)c2ccc(Cl)cc2)c2ccc(OCCN(CC)CC)cc2)cc1	-64.2% (active)
O=C(c1ccc(-c2ccccc2)cc1)c1ccc([N+](=O)[O-])cc1	52.6% (inactive)
N#CC1=C(N)Oc2c(sc3c(Br)cccc23)C1c1ccc(F)cc1 (stereo not given)	5.38% (active)
C[C@H](NC(=O)[C@@H](C)N)[C@H](Oc1ccc2c(cnn2-c2ccc(F)cc2)c1)c1ccc2c(c1)OCCO2	8.43% (active)
COc1ccc(C(=S)N2CCN(c3ccccc3Cl)CC2)cc1OC	76.4% (inactive)
Cn1cc(-c2csc(-c3ccc(Cl)cc3)n2)c2cccnc21	2.44% [100 µM] (active)
COc1cc(-c2cc(-c3ccc(N(C)C)cc3)nc(N3CCC(O)CC3)c2C#N)cc(OC)c1OC	2.62% (active)
O=Cc1ccc([N+](=O)[O-])s1	88.3% (inactive)
O=C(O)CNC1=C(Cl)C(=O)c2ccccc2C1=O	100% (inactive)
COc1cc2c(c(OC)c1OC)C(=O)CC(c1cccc(NC(=O)c3ccc(Br)cc3)c1)O2 (stereo not given)	-11.5% (active)
CC(=O)n1nc(C(=O)OC(C)C)c2cc(C)c(C)cc21	84.8% (inactive)

Compound	growth
C/C(=N\NC(=O)c1ccccc1O)c1cccc(/C(C)=N/NC(=O)c2ccccc2O)n1	24.5% (inactive)
CN(C)CCCn1c2c(c3ncccc3c1=O)C(=O)c1ccccc1-2	17.3% (inactive)
COc1ccc(C2c3sc4c(F)cccc4c3Oc3nc[nH]c(=O)c32)cc1 (stereo not given)	84.2% (inactive)
Cc1ccc(-c2cc(-c3ccc(Cl)cc3)nc(NC(=O)c3cccnc3)n2)cc1	93.2% (inactive)
Cc1ccc(Sc2oc(-c3ccc(C)cc3)nc2[P+](c2ccccc2)(c2ccccc2)c2ccccc2)cc1	-25.9% (active)
COc1ccccc1NC(=O)Cn1cc(CN2CCN(c3ccnc4cc(Cl)ccc34)CC2)nn1	70.8% (inactive)
N#Cc1c(NC(=O)c2ccccc2)sc2c1CCC(=O)C2	8.12% (active)
O=C(O)/C(=C\c1ccc(Cl)cc1)c1ccc(Cl)cc1	50% (inactive)
CN(CCn1sc(=O)n(Cc2ccccc2)c1=O)Cc1ccc2c(Cl)cc(Cl)c(O)c2n1	27.7% (inactive)
O=S(=O)(NCCNc1nccc(-c2c(-c3cccc(F)c3)nc3occn23)n1)c1ccc(Br)cc1	82.5% (inactive)
COc1ccc(-c2ccc3cnc4sc(-c5ccc(OC)cc5)nc4c3n2)cc1	85.9% (inactive)
CNC(=O)c1cc(Oc2ccc3c(c2)sc2nc(-c4cc(OC)c(OC)c(OC)c4)cn23)ccn1	18.3% (inactive)
O=C(/C=C/c1ccc(Cl)cc1)c1cccc(Nc2nc(Nc3ccccc3)nc(Nc3ccccc3)n2)c1	61.7% (inactive)
COC(=O)CCC(=O)C(=O)OC	-11.4% [10 mM] (active)
CC(O)c1cnc(/C=C2\SC(=S)N(Cc3ccccc3)C2=O)s1 (stereo not given)	58.1% (inactive)
COc1cc(CNC(=O)/C=C/C=C/c2ccc3c(c2)OCO3)ccc1OCc1cn(-c2ccc(C)c(C)c2)nn1	96.2% (inactive)
CC1(C)CCC(S(=O)(=O)c2ccc3c(c2)/C(=N\O)c2cc(S(=O)(=O)N4CCC(O)(c5cccc(C(F)(F)F)c5)CC4)ccc2-3)CC1	-69.2% (active)
Cc1ccc(Sc2nnc(/N=C3\C(=O)Nc4ccccc43)s2)cc1	100% (inactive)
COc1cc(OC)c2sc(-c3ccc(-n4cncc4-c4ccc(OC)c(OC)c4)cc3)nc2c1	33.6% (inactive)
N#Cc1c(N)nnn1Cc1cc(=O)oc2c1ccc1ccccc12	89% (inactive)
